# In PubChem BioAssay (Tox21):
# A number with no mark means an inactive call. Active and inactive are the calls of the source. Calls follow the shape of the dose curve; as a rule, active = well fitted curve in the direction sought with a large enough effect in the repeat runs; inconclusive = weak or mixed curves; inactive = flat fitted curve, though single readings scatter.
# Assay: qHTS assay to test for compound auto fluorescence at 535 nm (green) in HEK293 cells (AID 720680)
# Conditions: green autofluorescence 485/535 nm; series mostly up to 91.3 µM; fluorescence, % of fluorescein: at the top concentration
# From the text: U.S. Tox21 Program National Center for Advancing Translational Sciences [NCATS] NIH Chemical Genomics Center [NCGC] U.S. Environmental Protection Agency [EPA] National Institutes of Environmental Health Sciences [NIEHS] National Toxicology Program [NTP] U.S. Food and Drug Administration [FDA] Tox21 Assay Overview: Compound auto fluorescence often interferes with screening of the compound library against various biological targets and signaling pathways. Some of these compounds may have fluorophoric properties. Such properties may interfere with the assay outputs resulting in false positives and/or negatives. To decrease such complications and ensure the compound activities are relevant in terms of biological response, the Tox21 10K compound library was screened for auto fluorescence. From the fluorophores used as reporter signals in our screening assays, the auto fluorescence equivalencies of compounds against three fluorophores have been evaluated: Triamterene, Fluorescein and Rose Bengal sodium for blue, green and red fluorescence, respectively. The fluorescence intensities were measured using Excitation/Emission wavelengths at 405/460nm, 485/535nm and 540/590nm for blue, green and red labels, respectively. This assay includes the green fluorescence data.
# Tox21 Assay Protocol Summary: 2,000 HEK293 cells in 5 uL of culture medium containing 10% dialyzed FBS per well were dispensed into black wall/clear bottom 1536-well plates using a Multidrop Combi Dispenser (Thermo Scientific). The assay plates were incubated for 4-5 hr at 37C to allow cell attachment to the well bottom, followed by the transfer of 23 nL compound or DMSO vehicle by a pintool work station (Kalypsys, San Diego, CA). After the assay plates were incubated overnight at 37C and 5% CO2, fluorescence intensities in the assay plates were measured by an Envision (PerkinElmer, Shelton, CT) plate reader using three labels for measuring blue, green and red fluorescence at […] 460, 535 and 590nm respectively.
# % is scaled to controls: 0 for no effect and ±100 for the full control effect.
Structure (SMILES),"fluorescence, % of fluorescein",outcome
CC(Cc1ccccc1)NCc1ccccc1Cl (stereo not given),0.0156% [at 46 µM],
CCOc1cccc(C2(N3CCN(c4ccccc4)CC3)CCC(C)CC2)c1 (stereo not given),-0.006%,
NC(=O)CF,0.0039%,
O=C(O)c1cc(Cl)ccc1Cl,-0.0099%,
c1ccc2c(c1)sc1ccccc12,,inactive
O=C(O)C(F)(F)C(F)(F)C(F)(F)C(F)(F)C(F)(F)F,-0.13%,
Nc1cccc2ccccc12,,inactive
C[C@H]1[C@@H]2Cc3ccc(O)cc3[C@@]1(C)CCN2C,0.0726% [at 203 µM],
[Cl-].[Cl-].[Hg+2],,inactive
CCCCCCCCCCCCCCCl,0.0235%,
CC(C)(c1ccccc1)c1cc(-n2nc3ccccc3n2)c(O)c(C(C)(C)c2ccccc2)c1,0.0489% [at 46 µM],
N#CC(C#N)=C(C#N)C#N,0.0116% [at 95.7 µM],
CCNC(=O)NC(=O)/C(C#N)=N/OC,-0.0338%,
NC(=S)c1c(Cl)cccc1Cl,0.0178%,
O=CC=O,,inactive
O=C1CC[C@@]2(O)[C@H]3Cc4ccc(O)c5c4[C@@]2(CCN3CC2CC2)[C@H]1O5,-0.0016% [at 46 µM],
CCCC[N+]1(C)[C@@H]2CC(OC(=O)[C@H](CO)c3ccccc3)C[C@H]1[C@@H]1O[C@@H]12 (stereo not given in full),0.043% [at 46 µM],
NP(N)(=O)NC(=O)c1ccc(F)cc1,-0.256% [at 46 µM],
C[Si](Cn1cncn1)(c1ccc(F)cc1)c1ccc(F)cc1,,inactive
CC(=O)OC(c1ccccc1)C(Cl)(Cl)Cl (stereo not given),0.0341%,

Structure (SMILES),"fluorescence, % of fluorescein",outcome
CC(C)c1ccc(NC(=O)N(C)C)cc1,0.0083%,
O=C=NC1CCCCC1,-0.0696%,
CCCCCCCCCCCCN=C(N)N,0.14% [at 3.72 µM],
O=[N+]([O-])O[C@H]1CO[C@H]2[C@@H]1OC[C@H]2O[N+](=O)[O-],0.0253% [at 46 µM],
CC(=O)NNc1ccccc1,0.018%,
C=CCSSCC=C,0.0388%,
O=C1c2ccccc2C(=O)N1SC(Cl)(Cl)Cl,,inactive
c1ccc2sc(SNC3CCCCC3)nc2c1,,inactive
Nc1c(Br)cc(Br)c2c1C(=O)c1ccccc1C2=O,-0.0125% [at 18.6 µM],
CCC(C)(C)O,-0.0926%,
CCCN(CCC)c1c([N+](=O)[O-])cc(C(C)C)cc1[N+](=O)[O-],,inactive
CCCN(CCOc1c(Cl)cc(Cl)cc1Cl)C(=O)n1ccnc1,,inactive
Cc1cnc(C2=NC(C)(C(C)C)C(=O)N2)c(C(=O)O)c1 (stereo not given),-0.104%,
C[C@]12CC[C@H]3[C@@H](CCC4=CC(=O)CC[C@@H]43)[C@@H]1CC[C@@H]2OC(=O)CCc1ccccc1,-0.044% [at 46 µM],
CN(C)C(=O)Nc1cccc(OC(=O)NC(C)(C)C)c1,-0.0372%,
CCCC[N+](CCCC)(CCCC)CCCC,0.0088%,
OCCCl,0.0319%,
O=C(N/N=C/c1ccc([N+](=O)[O-])o1)c1cc([N+](=O)[O-])cc([N+](=O)[O-])c1O,-0.21% [at 46 µM],
CCCCC1C(=O)NC(=O)N(C2CCCCC2)C1=O (stereo not given),-0.005% [at 46 µM],
CC(C)CCON=O,,inactive
